Records with an inconclusive call do not appear. A call without a number means that no potency is given here. Activity calls are given as the source filed them. Calls follow the shape of the dose curve; as a rule, active = well fitted inhibition curve with a large enough effect; inconclusive = small, poorly fitted or top-dose-only effect; inactive = flat fitted curve, though single readings scatter.
Potency is read from the fitted curve at half-maximal effect.

The nature of the experiment: P-glycoprotein substrates identified in KB-8-5-11 adenocarcinoma cell line, qHTS therapeutic library screen (AID 1346987). Also: nearly all actives have a fitted effect of over 65% in size. The conditions noted are these: KB-8-5-11 (P-gp overexpressing) viability, CellTiter-Glo, 72 h; series mostly up to 44.5 µM. In a few lines: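 Luminescence from CellTiter-Glo, read 5 min after addition, quantified survival of KB-8-5-11 (P-gp-overexpressing) cells exposed to compounds for 72 h. AC50 was derived from concentration-response curves.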
On to `COC(=O)C[C@H]1C(C)(C)[C@H](OC(=O)C(C)C)[C@@]2(O)C(=O)[C@]1(C)C1CC[C@]3(C)C(CC(=O)O[C@H]3c3ccoc3)[C@]13O[C@@H]32` (some centres undefined), for which the Potency entry is “inactive”.

In the case of `COc1cc(OC)c(/C=C/S(=O)(=O)Cc2ccc(OC)c(NCC(=O)O)c2)c(OC)c1`, the Potency is 461 nM (active).

As for `C=C1CCC2C(C)(COC(C)=O)CCCC2(C)C1CCC(C)CC(=O)O` (centres undefined), the Potency entry was “inactive”.

Regarding `CNS(=O)(=O)c1ccccc1Nc1nc(Nc2ccc(N3CCN(C)CC3)cc2OC)ncc1Cl`, the Potency is 651 nM (active).

On to `CC1(C)CC[C@]2(CO[C@@H]3O[C@H](CO)[C@@H](O)[C@H](O)[C@H]3O)[C@@H](O)C[C@]3(C)C(=CCC4[C@@]5(C)CC[C@H](O[C@@H]6O[C@H](CO[C@@H]7O[C@H](CO[C@@H]8OC[C@@H](O)[C@H](O)[C@H]8O)[C@@H](O)[C@H](O)[C@H]7O)[C@@H](O)[C@H](O)[C@H]6O)C(C)(C)C5CC[C@]43C)[C@@H]2C1` (some centres undefined), for which the activity change, negative = cytotoxicity was 1.76% [at 9.29 µM] (inactive).

On to `O=C(c1cn(Cc2cncn2Cc2ccc(Br)cc2)cc1-c1cccc2ccccc12)N1CCOCC1`, for which the Potency was 4110 nM (active).

Consider `C/C1=C\CCC2=C[C@@H](OC2=O)c2c(C)coc2C1`, for which the Potency entry was “inactive”.

As to `c1cc(OCCCN2CCCCC2)ccc1CN1CCCCC1`, the Potency entry was “inactive”.

In the case of `CO[C@H]1/C=C/C=C/C=C/C[C@H](OC(=O)[C@@H](C)NC(=O)C2CCCCC2)[C@H](C)[C@@H](O)/C(C)=C/CCc2cc(O)cc(c2)NC(=O)C1`, the Potency entry was “inactive”.

With `OC[C@H]1O[C@@H](O[C@H]2[C@H](OCCc3ccccc3)O[C@H](CO)[C@@H](O)[C@@H]2O)[C@H](O)[C@@H](O)[C@@H]1O`, the Potency result was “inactive”.

On to `C[C@@H]1O[C@@H](O[C@H]2[C@H](O)[C@@H](O)[C@H](O[C@H]3[C@H](O[C@H]4CC[C@@]5(C)C(=CC[C@@H]6C5CC[C@]5(C)[C@@H]7[C@H](C[C@@H]65)O[C@]5(CC[C@@](C)(CO[C@@H]6O[C@H](CO)[C@@H](O)[C@H](O)[C@H]6O)O5)[C@H]7C)C4)O[C@H](CO)[C@@H](O)[C@@H]3O)O[C@@H]2CO)[C@H](O)[C@H](O)[C@H]1O` (some centres undefined), for which the activity change, negative = cytotoxicity is 4.84% [at 9.29 µM] (inactive).

Consider `COc1cc(O)cc(/C=C/c2ccc(O[C@@H]3O[C@H](CO)[C@@H](O)[C@H](O)[C@H]3O)cc2)c1`, for which the Potency result is “inactive”.

As for `C[C@@H]1O[C@@H](O[C@H]2[C@H](O)[C@@H](O[C@@H]3O[C@H](CO)[C@@H](O)[C@H](O[C@@H]4O[C@H](CO)[C@@H](O)[C@H](O)[C@H]4O)[C@H]3O)[C@H](O[C@H]3CC[C@@]4(C)C(=CC[C@@H]5C4CC[C@@]4(C)C5C[C@@H]5OC6(CC[C@@](C)(CO[C@@H]7O[C@H](CO)[C@@H](O)[C@H](O)[C@H]7O)O6)[C@@H](C)[C@@H]54)C3)O[C@@H]2CO)[C@H](O)[C@H](O)[C@H]1O` (some centres undefined), the activity change, negative = cytotoxicity was 3.17% [at 9.29 µM] (inactive).

Consider `O=C(c1ccccc1)c1ccc2nc(NC(=O)c3csc(C4CCN(c5ncnc6ccsc56)CC4)n3)[nH]c2c1`, for which the Potency was 5800 nM (active).

`CCN(Cc1cccnc1)C(=O)CN(c1ccc(OC)nc1)S(=O)(=O)c1ccccc1C`: the Potency entry is “inactive”.

On to `O=C(O)C1CN(Cc2ccc(-c3nc4cc(Cc5ccccc5F)ccc4s3)c(F)c2)C1`, for which the activity change, negative = cytotoxicity is 0.617% [at 9.29 µM] (inactive).

With `O=C(Nc1nc2ccccc2n1CCc1ccccc1)c1ccccc1`, the Potency result was “inactive”.

Take `CC1(O)CC(O)C2(O)C=COC(O[C@@H]3O[C@H](CO)[C@@H](O)[C@H](O)[C@H]3O)C12` (some centres undefined): the Potency result is “inactive”.

As to `CCNC(=O)Nc1ncc(-c2cc(-c3c(C)cc(OC)cc3C)nc(-c3cnccn3)n2)s1`, the Potency entry is “inactive”.

Values taken from PubChem BioAssay (NCATS).
